This note sets out measurements from PubChem BioAssay (Tox21).

Records with an inconclusive call do not appear. A call without a number means that no potency is given here. The source made the active and inactive calls. The call rests on the fitted dose curve; in most records, active means well fitted activation curve with a large enough effect in the repeat runs; inconclusive means weak or mixed curves; inactive means flat fitted curve, though single readings scatter.

The nature of this assay: A CellTox Green Cytotoxicity Assay to monitor cytotoxicity in HepG2 cells - 8 hour (AID 1224890). Further: nearly all actives have a fitted effect of over 45% in size. The settings on record: CellTox Green fluorescence; series mostly up to 76.8 µM. From the text: National Center for Advancing Translational Sciences [NCATS]
NIH Chemical Genomics Center [NCGC]
U.S. Environmental Protection Agency [EPA]
National Institutes of Environmental Health Sciences [NIEHS]
National Toxicology Program [NTP]
Cell-based models are critical for drug discovery. Determining the natural cytotoxic effects resulting from test compounds is an essential research activity. A CellTox Green Cytotoxicity Assay to monitor cytotoxicity in real time of continues cell culture during 40 hours of the compound treatment was used to screen Tox21 10K library compounds in HepG2 cells. CellTox Green Cytotoxicity Assay is a nonlytic, homogeneous, biofluorescent method to measure cytotoxicity in cell culture after experimental manipulation. The assay system uses a proprietary asymmetric cyanine dye that is excluded from viable cells but preferentially stains the dead cell's DNA. […] Viable cells produce no appreciable increases in fluorescence. Therefore, the fluorescence signal produced by the binding interaction with dead cell DNA is proportional to cytotoxicity.
The mixture of HepG2 cell suspension and reagents were dispensed at 600cells/6 ul/well in 1536-well tissue culture treated black solid bottom plates using a Multidrop dispenser. After the assay plates were incubated at a 37 C/5% CO2 incubator for 5 hours, 23 nL of compounds dissolved in DMSO, positive and negative controls was transferred to the assay plate by a pintool work station. The plates were incubated at 37 C for 40 hours. The fluorescence intensity were measured at 0h, 8h, 16h, 24h, 32h and 40h time points using ViewLux plate reader during compound treatment.
On to `CC(=O)NC1CCSC1=O` (stereo not given), for which the Potency result was “inactive”. On to `O=C(O)C(F)(F)C(F)(F)C(F)(F)C(F)(F)C(F)(F)C(F)(F)C(F)(F)C(F)(F)C(F)(F)F`, for which the Potency result is “inactive”. As for `COc1ccc(-c2ccccc2)cc1NNC(=O)OC(C)C`, the Potency result was “inactive”. In the case of `CC(O)(CS(=O)(=O)c1ccc(F)cc1)C(=O)Nc1ccc(C#N)c(C(F)(F)F)c1` (stereo not given), the Potency result was “inactive”.

As for `O=[N+]([O-])c1ccccc1CCl`, the Potency result was “inactive”. As for `CC(C)N(CCC(C(N)=O)(c1ccccc1)c1ccccn1)C(C)C` (stereo not given), the entry is “inactive”. As to `C/C=C/C=O`, the Potency result was “inactive”. With `O=C(NCc1cccnc1)Nc1ccc([N+](=O)[O-])cc1` the entry was “inactive”; with `CC1CC(CC2CCC(N)C(C)C2)CCC1N` (stereo not given), “inactive”; with `CC(C)=CCOc1c2occc2cc2ccc(=O)oc12`, “inactive”. In the case of `O=C(CBr)Nc1ccc(Cl)cc1C(=O)c1ccccc1F`, the Potency result is “inactive”.

On to `O=NN1CCCCCC1`, for which the Potency entry was “inactive”.

`C=CC(=O)NCNC(=O)C=C`: the Potency entry was “inactive”.

Consider `CC(C)N(C(=O)COc1nnc(C(F)(F)F)s1)c1ccc(F)cc1`, for which the Potency entry is “inactive”. With `CCOC(=O)COc1cc(-c2nn(C)c(OC(F)F)c2Cl)c(F)cc1Cl` the entry was “inactive”. For the compound `CCCCCCC#N`, the Potency entry was “inactive”. For `Cn1cc[n+](C)c1` (tested in a mixture with another compound), the Potency entry was “inactive”. `CC(C)(Cl)[N+](=O)[O-]`: the Potency entry was “inactive”.

Take `CCn1cc[n+](C)c1`: the Potency entry is “inactive”. With `O=C(NC(=O)c1c(F)cccc1F)Nc1cc(Cl)c(Oc2ncc(C(F)(F)F)cc2Cl)c(Cl)c1`, the Potency result is “inactive”. For `CCC(C)(NC(=O)c1cc(Cl)c(C)c(Cl)c1)C(=O)CCl` (stereo not given), the Potency entry is “inactive”. Consider `CCCN(CCCl)c1c([N+](=O)[O-])cc(C(F)(F)F)cc1[N+](=O)[O-]`, for which the Potency result is “inactive”.

Turning to `O=C(Nc1ccccc1)Nc1ccnc(Cl)c1`, the Potency entry is “inactive”. Regarding `Cl/C=C\C[N+]12CN3CN(CN(C3)C1)C2`, the Potency result is “inactive”.

For the compound `c1ccoc1`, the Potency result is “inactive”. As for `Cc1ccccc1C(=O)Nc1cccc(OC(C)C)c1`, the entry is “inactive”; as for `Cc1ccccc1CCl`, “inactive”. With `COc1cc(CC(C)N)cc2c1OCO2` (stereo not given) the entry was “inactive”. `ClCCCCBr`: the Potency result was “inactive”.

In the case of `O=C(OC1CCCCC1)c1ccccc1C(=O)OC1CCCCC1`, the Potency result was “inactive”.

For the compound `CC(=O)[C@H]1CC[C@H]2[C@@H]3CC[C@H]4C[C@](C)(O)CC[C@]4(C)[C@H]3CC[C@]12C`, the Potency result is “inactive”. For `C[C@]12CC[C@H]3[C@@H](CCC4=CC(=O)CC[C@@H]43)[C@@H]1CC[C@@H]2OC(=O)CCC1CCCCC1`, the Potency entry was “inactive”. As for `C[C@@H]1CC[C@H]2[C@@H](C)C(=O)O[C@@H]3O[C@@]4(C)CC[C@@H]1[C@]32OO4`, the entry is “inactive”; as for `Nc1nc(N)nc(N)n1`, “inactive”; as for `Cc1c(F)c(F)c(COC(=O)C2C(/C=C(\Cl)C(F)(F)F)C2(C)C)c(F)c1F` (stereo not given), “inactive”.

With `O=S(=O)(O)C(F)(F)C(F)(F)C(F)(F)C(F)(F)F`, the Potency entry is “inactive”. For the compound `NC(=O)C(Cl)(Cl)Cl`, the Potency result was “inactive”. As for `ClP(Cl)(Cl)(Cl)Cl`, the entry is “inactive”. As for `CCCN(CCC)c1c([N+](=O)[O-])cc(S(C)(=O)=O)cc1[N+](=O)[O-]`, the entry is “inactive”; as for `CC(C)(C)C(O)C(Oc1ccc(Cl)cc1)n1cncn1` (stereo not given), “inactive”.
